miR-122 inh – miR-122 suppressors via Renilla sensor increase, primary screen, cell-based, Huh7 psiCHECK-miR122, Renilla luciferase, single point. 48 h. activation, % at 12.5 µM. 340,000 compounds, 0.14% hits. AID 623901, 2012;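 active means mean activation of 30% or more, with every replicate also reaching 30%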;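 further: higher luciferase signal means stronger suppression of miR-122 activity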
Of the large screens only hits and unclear results are named; the others gave an inactive call. The full list was thinned out, with hits kept by preference.

CNC[C@H]1Oc2cc(C#CCC3CCCC3)ccc2S(=O)(=O)N([C@@H](C)CO)C[C@@H]1C	none
COc1cccc2c1C(=O)c1c(O)c3c(c(O)c1C2=O)C[C@@](O)(C(=O)CO)C[C@@H]3O[C@H]1C[C@H](N)[C@H](O)[C@H](C)O1	miR-122 inh 68.7
CC(C)C#Cc1ccc2c(c1)O[C@@H](CN(C)C(=O)CC1CC1)[C@@H](C)CN([C@H](C)CO)S2(=O)=O	none
CC#CCCCC(=O)Nc1ccccc1C(=O)O	miR-122 inh 31.5
C[C@@H]1CN([C@@H](C)CO)S(=O)(=O)c2ccc(-c3ccncc3)cc2O[C@H]1CN(C)Cc1cncnc1	none
C[C@@H]1CN([C@@H](C)CO)S(=O)(=O)c2ccc(C#CCN(C)C)cc2O[C@@H]1CN(C)C(=O)CN(C)C	none
CO[C@H]1CN(C)C(=O)c2cc(NC(C)=O)ccc2OC[C@H](C)N(C(=O)c2ccccc2)C[C@@H]1C	none
O=C(Nc1ccc(F)cc1)N1CCCCN2[C@H](CO)[C@@H](c3ccc(C#Cc4ccccc4)cc3)[C@H]2C1	miR-122 inh 34.2
C[C@H](CO)N1C[C@H](C)[C@H](CN(C)Cc2ccccc2)Oc2ncc(-c3cccc(C#N)c3)cc2C1=O	none
CN1C(=O)c2cc(NC(=O)NC3CCCC3)ccc2OC[C@H]2O[C@@H](CC(=O)O)CC[C@H]21	none
COCC(=O)Nc1ccc2c(c1)OC[C@@H](C)NC[C@@H](C)[C@H](OC)CN(C)C2=O	none
C[C@@H]1CN([C@H](C)CO)C(=O)c2cc(/C=C/c3ccccc3)cnc2O[C@H]1CN(C)C(=O)C1CCOCC1	none
COc1ccccc1NS(=O)(=O)c1cc(NC(=S)NCC2CCCO2)ccc1C (centres undefined)	none
CC(=O)N(C)C[C@H]1Oc2cc(C#C[C@H](C)O)ccc2S(=O)(=O)N([C@@H](C)CO)C[C@@H]1C	none
CNC[C@@H]1Oc2cc(C#Cc3cccc(F)c3)ccc2S(=O)(=O)N([C@H](C)CO)C[C@H]1C	none
CCC(=O)N1[C@H](CN(CC)C(=O)c2cccc(F)c2)[C@H](c2ccccc2)[C@@H]1CO	none
Cc1ccc(C(=O)C2=C(O)C(=O)N(CCCN3CCOCC3)C23C(=O)N(C)c2ccccc23)o1 (centres undefined)	miR-122 inh 31.8
C[C@H](CO)N1C[C@H](C)[C@@H](CN(C)C(=O)Nc2ccc3c(c2)OCO3)Oc2ncc(-c3ccccc3)cc2C1=O	none
COc1ccc(-c2cnc3c(c2)C(=O)N([C@@H](C)CO)C[C@H](C)[C@@H](CN(C)C(=O)Cc2ccccc2)O3)cc1	none
COc1ccccc1S(=O)(=O)N(C)C[C@@H]1Oc2cc(/C=C/c3ccccc3)ccc2S(=O)(=O)N([C@@H](C)CO)C[C@H]1C	none
COCC(=O)N(C)C[C@H]1Oc2ncc(C#Cc3ccncc3)cc2C(=O)N([C@H](C)CO)C[C@@H]1C	none
COc1ccccc1-c1ccc2c(c1)O[C@H](CN(C)C(C)=O)[C@@H](C)CN([C@H](C)CO)S2(=O)=O	none
CCC(=O)N(C)C[C@@H]1Oc2ncc(C#Cc3ccc(OC)cc3)cc2C(=O)N([C@@H](C)CO)C[C@@H]1C	none
CCOc1ccc(S(=O)(=O)N2CCC(C(N)=O)CC2)c2ccccc12	none
C[C@@H]1CN([C@H](C)CO)C(=O)c2cc(C#Cc3ccc(F)cc3)cnc2O[C@@H]1CN(C)Cc1ccccn1	none
COc1ccc(-c2c(C)nn3c(N)c(-c4ccccc4)cnc23)cc1OC	miR-122 inh 45.4
C[C@H](CO)N1C[C@H](C)[C@@H](CN(C)Cc2cncnc2)Oc2ncc(C#CC3(O)CCCC3)cc2C1=O	none
C[C@H]1CN([C@@H](C)CO)S(=O)(=O)c2ccc(-c3cncnc3)cc2O[C@@H]1CN(C)Cc1ccccc1	none
COc1cccc(NC(=O)N(C)C[C@@H]2Oc3cc(C#Cc4ccccc4)ccc3S(=O)(=O)N([C@H](C)CO)C[C@@H]2C)c1	none
